Hits are enriched below; roughly 8.7% of the tested compounds scored in any of these assays.
BAZ2B block = blocks human BAZ2B. Potency, µM (top dose mostly 114 µM), inactives show at the highest dose activity change, negative = inhibition, hits mostly inhibitors. AID 504333. AlphaScreen BAZ2B-H3K14Ac peptide displacement. hit rate 4.4% among 360,000. Q9UIF8; also: % is scaled to controls: 0 for no effect and ±100 for the full control effect; nearly all actives have a fitted effect of over 60% in size
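Compounds, titrated to a top concentration of 110 uM, were incubated 30 min at room temperature with preformed BAZ2B/acetyl-K14 H3 peptide complex (50 nM each). Proximity signal was measured by AlphaScreen after 20 min with beads.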
JMJD2A Tudor = JMJD2A Tudor domain (human) inhibition; AlphaScreen JMJD2A-Tudor / H3K4me3 peptide binding; Potency, µM (series often up to 114 µM), without a hit: at the top dose activity change, negative = inhibition, usual class: inhibitors; hit rate 4.4% among 390,000; AID 504339; also: % is scaled to controls: 0 for no effect and ±100 for the full control effect; nearly all actives have a fitted effect of over 50% in size
G9a inh = inhibitors of human histone lysine methyltransferase G9a; AID 504332; Potency, µM (series often up to 102 µM), without a hit: at the highest dose activity, negative = inhibition, actives largely listed as inhibitors; G9a H3K9 monomethylation, AlphaScreen, 2 h; Q96KQ7; hit rate 8.8% among 350,000; also: % is scaled to controls: 0 for no effect and ±100 for the full control effect; nearly all actives have a fitted effect of over 75% in size
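Step 1: enzyme (final 20 nM) with compound, 15 min RT. Step 2: substrate peptide 500 nM and SAM 20 uM, 2 h RT. Step 3: anti-H3K9me1 antibody and AlphaScreen beads, 10 min, then plate read.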
HP1b binding inh = inhibitors of HP1-beta chromodomain binding to methylated histone tails; P83916; AlphaScreen HP1-beta / biotin-H3K9me3 peptide binding; Potency, µM (highest dose often 114 µM), for the others: at the highest dose activity change, negative = inhibition, actives largely listed as inhibitors; hit rate 0.56% among 390,000; AID 540317; also: nearly all actives have a fitted effect of over 70% in size
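AlphaScreen: HP1-beta (50 nM) preformed 30 min with biotin-H3(1-18)K9me3 peptide (50 nM) in PBS pH 7.4, 0.01% Tween-20. Compound added for 30 min at RT, then streptavidin donor/nickel chelate acceptor beads (10 ug/mL) for 30 min.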
Sfp inh = inhibitors of Bacillus subtilis Sfp phosphopantetheinyl transferase; Q9F4F7; AID 1490; Potency, µM, for inactives: largest response in the series, negative = inhibition, actives largely listed as inhibitors; hit rate 3.5% among 310,000; Biochemical Sfp PPTase activity, qHTS;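 also: the enzyme is Sfp with the accession as filed and its product quenches rhodamine fluorescence; 0% = enzyme reaction without inhibitor and -100% = no enzyme wells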
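After 15 min at room temperature with compound, 15 nM Sfp received 5 uM rhodamine-CoA plus 12.5 uM BHQ-2-ybbR (50 mM Hepes pH 7.6, 10 mM MgCl2). Rate came from the fluorescence difference over 30 min, ex 525/em 598 nm.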
12-LOX inh = inhibitors of human 12S-lipoxygenase ALOX12; P18054; purified 12hLO, xylenol orange hydroperoxide absorbance; Potency, µM (highest dose often 108 µM), for inactives: top-dose activity change, negative = inhibition, most hits filed as inhibitors; hit rate 1.1% among 580,000; also: % is scaled to controls: 0 for no effect and ±100 for the full control effect
Target sequence (P18054 whole entry, looked up): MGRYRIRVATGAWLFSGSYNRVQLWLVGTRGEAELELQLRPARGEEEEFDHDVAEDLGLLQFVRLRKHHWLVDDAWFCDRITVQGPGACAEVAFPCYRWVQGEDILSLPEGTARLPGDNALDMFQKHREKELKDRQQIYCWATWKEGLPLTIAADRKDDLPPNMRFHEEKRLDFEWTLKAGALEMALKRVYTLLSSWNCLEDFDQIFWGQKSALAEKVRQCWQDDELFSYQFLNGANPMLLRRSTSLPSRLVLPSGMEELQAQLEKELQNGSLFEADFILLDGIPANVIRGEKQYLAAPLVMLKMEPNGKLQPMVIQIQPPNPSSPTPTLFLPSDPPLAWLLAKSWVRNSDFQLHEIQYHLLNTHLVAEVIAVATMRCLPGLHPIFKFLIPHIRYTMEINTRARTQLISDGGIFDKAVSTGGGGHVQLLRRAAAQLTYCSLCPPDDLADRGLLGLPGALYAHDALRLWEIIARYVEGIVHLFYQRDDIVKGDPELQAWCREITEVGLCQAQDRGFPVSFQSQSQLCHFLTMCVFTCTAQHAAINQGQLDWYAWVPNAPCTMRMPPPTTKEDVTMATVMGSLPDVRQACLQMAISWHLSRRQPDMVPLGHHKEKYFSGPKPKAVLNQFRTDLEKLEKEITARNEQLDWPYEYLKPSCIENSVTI
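Purified human 12hLO (150 nM final) in 25 mM Hepes, 0.01% Triton X-100, pH 7.0 was preincubated 15 min at room temperature with compound. Then 40 uM arachidonic acid was added, 30 min. Hydroperoxide was read by Fe-XO absorbance ratio 573/405 nm.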
Starred values were filed as active, the others as inactive; ? = inconclusive; nt = no result shown; ! = not confirmed by another sample; [ ] = another dose, or the depositor's remark. Calls follow the shape of the dose curve; as a rule, active = well fitted curve in the direction sought with a large enough effect; inconclusive = small, poorly fitted or top-dose-only effect, or another doubt; inactive = no such curve, though single readings can be large; an effect the other way counts as inactive or inconclusive. Potency is read from the fitted curve at half-maximal effect.

SMILES	BAZ2B block	JMJD2A Tudor	G9a inh	HP1b binding inh	Sfp inh	12-LOX inh
Oc1ccc(O)cc1	nt	nt	6µM*	nt	?	?
COCC(=O)N1CCC2(CC1)OCCN2S(=O)(=O)c1c(C)cc(C)cc1C	nt	nt	nt	nt	nt	-2%
Nc1n[nH]c(-c2ccc(F)cc2)n1	?	?	45µM*	19%	-4%	-15%
CCOC(=O)c1c(NC(=O)CSc2nnc(-c3ccco3)o2)sc(C)c1C	-29%[57.1 µM]	-11%	-40%	4%	50µM*	-6%
CC/C(=N\NC(C)=O)c1ccc(OC(F)F)cc1	-4%	nt	5%	nt	25%	nt
CCC1CSC(Nc2ccc(C)cc2C)=N1 (stereo not drawn)	nt	nt	nt	nt	nt	-15%
CCN1C(=O)CC(c2ccco2)Sc2ccccc21 (stereo not drawn)	?	-27%	50µM*	-5%	40µM*	-29%
CSC1=NC2(CCCCC2)C2=C(CCCC2)N1	13%	-14%	45µM*	25%	11%	?
COc1ccc(NS(=O)(=O)c2cc(NC(=O)C3CC3)ccc2N2CCCCC2)cc1	nt	-29%	-10%	16%	16%	5%
COc1cccc2c1OCC(CNC(=O)CCN1Cc3ccccc3C1=O)C2 (stereo not drawn)	nt	nt	nt	nt	nt	11%
Cc1ccc(C(=O)C2=C(O)C(=O)N(CCN3CCOCC3)C2c2ccccn2)o1 (stereo not drawn)	?	nt	2.2µM*	nt	-17%	nt
O=C(NC(=O)c1ccc(Cl)cc1)Nc1cc(N2CCCCC2)ncn1	nt	79µM*	nt	-19%	nt	-24%
Cc1ccc(-c2csc(NC(=S)NC(=O)/C=C/c3ccco3)n2)cc1	?	-22%	13%	0%	-7%	-28%
COCc1nc(C2CCN(C(=O)C3CC3)C2)no1 (stereo not drawn)	nt	nt	nt	nt	nt	42%
O=C(NC1CCCc2c1[nH]c1ccccc21)c1ccncc1 (stereo not drawn)	nt	nt	nt	nt	nt	-4%
CC(Cl)C(=O)NNc1cccc(Cl)n1 (stereo not drawn)	4%	-7%	-24%[59 µM]	-1%	50µM*	-20%
C/C(N)=C(/C#N)C(=O)CSc1nnc(Nc2cccc(C)c2)s1	?	79µM*!	?	-5%	3%	-13%
CCOc1ccccc1CN1CCc2nc(Nc3ccc4c(c3)OCCO4)ncc2C1	40µM*	56µM*	?	?	nt	?
CCC(C(=O)NCCn1ccn2nc(-c3cccc(OC)c3)cc2c1=O)c1ccccc1 (stereo not drawn)	nt	nt	nt	nt	nt	4%
CN1CCC(N(C)C(=O)Cc2ccccc2[N+](=O)[O-])CC1	-18%	-12%	-17%	1%	2%	-8%
O=C(CCn1cnc2onc(-c3ccc(F)cc3)c2c1=O)N1CCN(c2ccccc2)CC1	-5%[57.1 µM]	?	?	9%	nt	-27%
O=C1C=C(c2cccc(Cl)c2)C[C@@H](c2ccc(Cl)cc2)C1	6%	29%	-6%[0.501 µM]	63%	nt	4%
CSCCC(NC(=O)c1cccc(C)c1)C(=O)Nc1sccc1C(N)=O (stereo not drawn)	-30%	-17%	50µM*	17%	-1%	-16%
O=C1NC(=O)C(=Cc2ccc(-c3ccc(F)cc3)o2)S1	nt	nt	nt	nt	nt	-25%[57.4 µM]
COc1ccc(N2CC(C(=O)N3CCC(c4nc5ccccc5[nH]4)CC3)CC2=O)cc1 (stereo not drawn)	1%	-2%	-18%	22%	nt	2%
SMILES	BAZ2B block	JMJD2A Tudor	G9a inh	HP1b binding inh	Sfp inh	12-LOX inh
O=C(c1ccc(N2CCCCC2)c([N+](=O)[O-])c1)N(Cc1ccccc1)c1ccccn1	32µM*	45µM*	?	?	13%	-22%
CCOc1ccccc1NC(=O)C(NCC1CCCCC1)c1ccccc1 (stereo not drawn)	-4%	17%	88%	66%	-11%	-3%
Cc1ccc(OCC(=O)Nc2cc(C(=O)O)cc(C(=O)O)c2)cc1C	-13%	8.9µM*	?	-11%	?	-2%
Nc1nc(-c2cccc(NS(=O)(=O)c3ccccc3)c2)cs1	?	?	45µM*	-16%	0%	?
Cc1ccc(C)c(N=Cc2cc3c(cc2[N+](=O)[O-])OCO3)c1	20µM*	50µM*	?	45µM*	?	?
CC1CCCC(N2CCN(C(=O)c3cccc(F)c3)CC2)C1 (stereo not drawn)	50µM*	4.5µM*	?	?	-19%	?
CCN1CCN(CCCNC(=O)c2ccc(/C=C3/Oc4ccccc4N(Cc4cccc(C)c4)C3=O)cc2)CC1	4%	?	-6%[0.0925 µM]	30%[57 µM]	40µM*	nt
O=C(CSc1nnc(-c2cnccn2)n1Cc1ccco1)c1ccc(Cl)cc1	-32%	-28%	?	21%	-76%	-17%
O=C(c1ccc2c(c1)OCO2)N1CCn2c(nnc2C2CCCNC2)C1 (stereo not drawn)	nt	nt	nt	nt	nt	2%[6.33 µM]
CC(C)C(NS(C)(=O)=O)C(=O)Nc1cccc(Cl)c1 (stereo not drawn)	nt	nt	nt	nt	nt	38%
CCOC(=O)c1c(NC(=O)c2cccc([N+](=O)[O-])c2C(=O)O)sc2c1CCCC2	4%	-26%	21%	57%	10%	-7%
c1cncc(CNc2ncncc2-c2ccoc2)c1	nt	nt	-14%[0.501 µM]	nt	79µM*	?
Cc1ccc(C(=O)N2C[C@@H]3CCCN4CCC[C@@H]([C@H]34)[C@H]2CCCC(=O)Nc2ccccc2)cc1	nt	nt	nt	nt	nt	42%
O=C(CN1C(=O)/C(=C\C=C\c2ccccc2)SC1=S)Nc1ccc(F)cc1	-28%	-22%	-40%[59 µM]	2%	-6%	-18%
O=C(COC(=O)c1ccc([N+](=O)[O-])o1)Nc1cccc(S(=O)(=O)N2CCCCC2)c1	nt	-35%	?	-15%	12%	-20%
O=C(c1ccco1)N1CCN(C(c2ccccc2)c2nnnn2Cc2cccs2)CC1 (stereo not drawn)	?	-27%	?	9%	79µM*	?
CCCN1CCN(CC2=C(C(=O)OC)C(c3ccc(C)cc3)NC(=O)N2)CC1 (stereo not drawn)	nt	nt	nt	nt	nt	-29%
COC(=O)c1ccc(-c2ccc(/C=N/NC(=O)Cc3nnc(N)s3)o2)cc1	-23%	-26%	?	20%	56µM*	-1%
CC1=C(C(N)=O)C(c2ccccc2[N+](=O)[O-])n2ncnc2N1 (stereo not drawn)	-1%	40µM*	28µM*	?	40µM*	-22%
Cc1ccc(Nc2nnc(SCC(=O)Nc3cccc(S(=O)(=O)N4CCCCC4)c3)s2)cc1	-20%	-28%[57.1 µM]	40µM*	14%	22%	-21%

Assay outcomes (PubChem BioAssay)
